Measured values from PubChem BioAssay.
Where “and” joins values, the source holds several entries; their conditions need not be identical. Equal values may be shown once. Inconclusive results are not listed. For part of these data: Entries with a potency or affinity are not part of this list. Calls of active or inactive are those of the source.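 The calls were made as follows, unless noted: active = compounds whose cell count with miR-34 switched on is under 0.7 times the count with it off; inactive = the rest.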

Legend:
[1] = liver-stage malaria parasite growth inhibition, primary screen, cell-based, HepG2, luciferase luminescence, HepG2 viability (AID 624349; in the data active = parasite load remaining mostly below about 12%, no sharp cut-off; inactive = mostly above about 10%;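 also: 100% = mean of DMSO negative control wells on the same plate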); settings: P. berghei liver stage in HepG2, luciferase luminescence, concentration not given here; parasite load remaining: stronger effect = lower value; viability: measured here: HepG2 viability without parasites
[2] = biological target: 6-phosphogluconate dehydrogenase, decarboxylating (Homo sapiens) (UniProt P52209); assay: 6PGD enzyme inhibitors, primary screen, biochemical, human, recombinant enzyme, NADPH absorbance (AID 1159550;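 active = at least 20% inhibition of 6-phosphogluconate dehydrogenase activity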); settings: recombinant 6PGD, NADPH absorbance 341 nm; at 10 µM; stronger effect = higher value
[3] = sensitizers of A549 cells to miR-34 induction, primary screen, imaging, A549 dox-inducible miR-34, nuclei and caspase counts (AID 1347080); settings: A549 miR-34 inducible, Hoechst nuclei count, 48 h
[4] = survival rescue of mitochondrial mutant cells in low glucose, primary screen, MELAS cybrids, Rieske KO mouse fibroblasts, CellTiter-Glo (AID 1508586;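 active = mean z-score across replicates of 1.96 or higher in either the MELAS or the Rieske mutant cell line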;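 also: z relative to plate mean and SD of compound and empty wells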)
[5] = biological target: NAD(+) hydrolase SARM1 (Homo sapiens) (UniProt Q6SZW1); assay: SARM1 TIR NADase inhibitors, cell lysate, NAD-Glo luminescence (AID 1508614;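 active = compound whose remaining NAD level is above about 45 nM, limit read from the data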;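 also: higher remaining NAD means stronger inhibition of SARM1 NADase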); settings: SAM-TIR HEK293T lysate NADase, at 1 µM, stronger effect = higher value
[6] = biological target: Mitogen-activated protein kinase 7 (Homo sapiens) (UniProt Q13164); assay: ERK5 transactivation activators in reporter cells, primary screen, cell-based, HTS (AID 1508626;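 active = luciferase signal above three times the same-plate solvent-only control wells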;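 also: luciferase driven by Gal4-ERK5 fusion binding five Gal4 sites before minimal TATA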); settings: HeLa Gal4-ERK5 transactivation, 18 h, at 5 µM, stronger effect = higher value
[7] = circadian clock period modulators, cell-based, LOPAC library, luminescence reporter (AID 2774; call rule not given here;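 also: values are relative to mean of DMSO wells on each plate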); settings: circadian reporter cells, at 7 µM, actives lie on both sides
[8] = system: Hepatitis C virus NS3 helicase; assay: HCV NS3 helicase inhibitors, primary screen, biochemical, fluorescence polarization, LOPAC1280 library (AID 687035; in the data active = inhibition above about 37%); settings: Purified HCV NS3 helicase, Cy5-dT15 ssDNA binding fluorescence polarization; stronger effect = higher value; concentration not given here
[9] = Cy5 fluorescence quenching or enhancement artefacts, artefact control for HCV NS3 helicase inhibitor project, biochemical, LOPAC1280 (AID 687037; call rule not given here); settings: Cy5-DNA-NS3h complex fluorescence interference counterscreen
[10] = phospholipid biosynthesis inhibitors in animal cells, primary screen, cell-based, LOPAC library, screen 4 (AID 1347384; call rule not given here); settings: phospholipid biosynthesis inhibition screen, at 10 µM
[11] = viability rescue of complex I mutant cybrids, primary screen, cell-based, galactose medium, ATP luminescence (AID 1645843;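 active = z-score of at least 1.8 in each of two replicates, scored against plate mean and spread of sample wells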;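 also: positive z means more ATP and so rescue of galactose-driven cybrid death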); settings: complex I mutant cybrid cells, 72 h, stronger effect = higher value
[12] = biological target: ATP-dependent translocase ABCB1 (Homo sapiens) (UniProt P08183); assay: MDR1 (ABCB1) efflux transporter inhibition, cell-based (AID 377; in the data active = fluorescence slope change above about 50%); settings: MDR1-expressing cells, fluorescent substrate accumulation slope; stronger effect = higher value; concentration not given here
[13] = polyglutamine-triggered caspase-3 activation inhibitors, cell-based (AID 1583); settings: polyglutamine-induced caspase-3 activation, cell assay; stronger effect = higher value;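 tested at 10 µM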
[14] = suppressors of polyQ aggregation in yeast, 75Q-TubU reporter (AID 1593); settings: Yeast 75Q polyglutamine aggregation reporter
[15] = rescue of polyQ-huntingtin neuronal dysfunction in worms, whole organism, C. elegans mechanosensory neurons, N-terminal huntingtin (AID 1599); settings: touch response, stronger effect = higher value
[16] = inhibitors of mitochondrial cytochrome c release, biochemical, purified mitochondria (AID 1603); settings: stronger effect = lower value;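 also: mouse liver mitochondria challenged with calcium chloride; signal normalized to the plate average as 100%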
[17] = inhibitors of polyQ protein aggregation (AID 1604); settings: polyglutamine-induced protein aggregation inhibition assay; stronger effect = higher value; tested at 2.5 µM
[18] = protection against mutant huntingtin cytotoxicity, PC12 cells, LDH release (AID 1610); settings: PC12 mutant huntingtin toxicity, final LDH at 4 uM, stronger effect = lower value
[19] = enhancers of glutamate uptake in motor neurons, MN-1 cell line (AID 1612); settings: MN-1 motor neuron cells, stronger effect = higher value;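 also: tested at 1 µM final; 0% = mean of DMSO vehicle wells on each plate; positive means more glutamate uptake than control and negative means less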
[20] = suppressors of polyglutamine aggregation in yeast, 75Q-TubH (AID 1616); settings: S. cerevisiae 75Q-TubH polyglutamine aggregation suppression; stronger effect = higher value
[21] = hESC survival regulators, cell-based (AID 493140; call rule not given here;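 also: cells exposed to compounds for four days before counting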); settings: human embryonic stem cell survival screen; stronger effect = higher value
[22] = inhibitors of Cryptococcus chitosan production, flow cytometry, Cibacron Brilliant Red staining (AID 1347148; call rule not given here;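 also: compound exposure lasted three days at 37 degrees C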); settings: Cryptococcus neoformans chitosan, stronger effect = lower value; at 10 µM unless noted
[23] = reducers of polyQ inclusions in PC12 cells, cell-based, NGF-treated PC12, GFPQ80 (AID 1614); settings: PC12 NGF-treated GFP-polyQ80 inclusion reduction;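 also: lower means fewer inclusions and 0 means no inclusions at all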
[24] = stronger effect = lower value, cell number ratio, induced over uninduced
[25] = measured here: relative caspase fold change +Dox/-Dox
[26] = measured here: total cells with miR-34 induction, stronger effect = lower value
[27] = measured here: total cells without miR-34 induction
[28] = MELAS cybrid survival, CellTiter-Glo 48 h, stronger effect = higher value
[29] = Rieske KO mouse fibroblast survival, CellTiter-Glo 72 h

Mitogen-activated protein kinase 7 (Homo sapiens), sequence (Q13164 whole entry, looked up, the tested form may be a part): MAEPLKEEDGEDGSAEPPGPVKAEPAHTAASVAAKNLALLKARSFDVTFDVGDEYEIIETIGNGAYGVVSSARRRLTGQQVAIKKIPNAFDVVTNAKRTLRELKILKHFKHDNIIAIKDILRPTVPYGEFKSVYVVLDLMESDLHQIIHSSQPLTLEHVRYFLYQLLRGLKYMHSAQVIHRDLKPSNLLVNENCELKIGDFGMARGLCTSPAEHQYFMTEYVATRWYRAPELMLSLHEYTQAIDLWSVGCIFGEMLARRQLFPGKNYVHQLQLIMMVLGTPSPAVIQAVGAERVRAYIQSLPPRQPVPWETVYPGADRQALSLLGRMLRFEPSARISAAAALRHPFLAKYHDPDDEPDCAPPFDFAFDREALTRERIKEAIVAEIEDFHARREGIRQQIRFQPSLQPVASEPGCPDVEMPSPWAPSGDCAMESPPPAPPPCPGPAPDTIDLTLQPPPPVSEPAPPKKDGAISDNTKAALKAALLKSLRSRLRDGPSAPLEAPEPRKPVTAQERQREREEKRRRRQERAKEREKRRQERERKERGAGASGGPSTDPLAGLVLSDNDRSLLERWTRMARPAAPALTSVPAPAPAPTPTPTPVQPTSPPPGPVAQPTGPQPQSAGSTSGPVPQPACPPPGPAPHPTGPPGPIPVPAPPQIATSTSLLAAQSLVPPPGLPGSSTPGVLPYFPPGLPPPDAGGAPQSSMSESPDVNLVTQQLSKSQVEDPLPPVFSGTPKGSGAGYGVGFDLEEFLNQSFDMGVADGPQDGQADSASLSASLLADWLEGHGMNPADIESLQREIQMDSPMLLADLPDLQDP
6-phosphogluconate dehydrogenase, decarboxylating (Homo sapiens), sequence (P52209 whole entry, looked up): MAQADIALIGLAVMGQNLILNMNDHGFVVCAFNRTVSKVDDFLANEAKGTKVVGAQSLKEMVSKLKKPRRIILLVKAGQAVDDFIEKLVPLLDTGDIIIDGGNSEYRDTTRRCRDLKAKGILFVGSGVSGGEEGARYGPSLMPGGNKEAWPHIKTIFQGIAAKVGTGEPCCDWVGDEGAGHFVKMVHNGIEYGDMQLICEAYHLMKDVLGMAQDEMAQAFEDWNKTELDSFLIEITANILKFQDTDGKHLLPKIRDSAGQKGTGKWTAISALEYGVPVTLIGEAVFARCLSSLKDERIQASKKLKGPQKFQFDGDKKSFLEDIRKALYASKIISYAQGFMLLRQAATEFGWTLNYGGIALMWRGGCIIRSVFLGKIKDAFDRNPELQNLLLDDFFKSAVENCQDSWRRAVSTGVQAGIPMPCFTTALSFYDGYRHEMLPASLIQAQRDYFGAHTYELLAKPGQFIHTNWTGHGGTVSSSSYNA
NAD(+) hydrolase SARM1 (Homo sapiens), sequence (Q6SZW1 whole entry, looked up, the tested form may be a part): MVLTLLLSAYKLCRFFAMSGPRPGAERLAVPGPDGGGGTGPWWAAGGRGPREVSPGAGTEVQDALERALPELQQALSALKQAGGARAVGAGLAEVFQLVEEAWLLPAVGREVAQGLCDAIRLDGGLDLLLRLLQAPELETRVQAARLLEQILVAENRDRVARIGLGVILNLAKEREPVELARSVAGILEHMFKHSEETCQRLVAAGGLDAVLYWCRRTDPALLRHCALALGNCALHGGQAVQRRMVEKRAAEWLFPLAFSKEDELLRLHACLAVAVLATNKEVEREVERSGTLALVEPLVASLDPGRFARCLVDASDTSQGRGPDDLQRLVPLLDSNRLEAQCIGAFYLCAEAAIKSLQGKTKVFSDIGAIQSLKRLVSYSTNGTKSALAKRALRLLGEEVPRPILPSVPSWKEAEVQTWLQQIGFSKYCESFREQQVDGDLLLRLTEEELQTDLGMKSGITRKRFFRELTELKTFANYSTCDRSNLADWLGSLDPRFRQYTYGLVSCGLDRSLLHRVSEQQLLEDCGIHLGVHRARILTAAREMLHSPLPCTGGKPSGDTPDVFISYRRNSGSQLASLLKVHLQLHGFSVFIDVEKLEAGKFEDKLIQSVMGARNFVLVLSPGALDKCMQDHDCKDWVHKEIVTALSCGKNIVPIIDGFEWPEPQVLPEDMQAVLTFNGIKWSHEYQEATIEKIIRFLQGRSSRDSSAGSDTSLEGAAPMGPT
ATP-dependent translocase ABCB1 (Homo sapiens), sequence (P08183 whole entry, looked up): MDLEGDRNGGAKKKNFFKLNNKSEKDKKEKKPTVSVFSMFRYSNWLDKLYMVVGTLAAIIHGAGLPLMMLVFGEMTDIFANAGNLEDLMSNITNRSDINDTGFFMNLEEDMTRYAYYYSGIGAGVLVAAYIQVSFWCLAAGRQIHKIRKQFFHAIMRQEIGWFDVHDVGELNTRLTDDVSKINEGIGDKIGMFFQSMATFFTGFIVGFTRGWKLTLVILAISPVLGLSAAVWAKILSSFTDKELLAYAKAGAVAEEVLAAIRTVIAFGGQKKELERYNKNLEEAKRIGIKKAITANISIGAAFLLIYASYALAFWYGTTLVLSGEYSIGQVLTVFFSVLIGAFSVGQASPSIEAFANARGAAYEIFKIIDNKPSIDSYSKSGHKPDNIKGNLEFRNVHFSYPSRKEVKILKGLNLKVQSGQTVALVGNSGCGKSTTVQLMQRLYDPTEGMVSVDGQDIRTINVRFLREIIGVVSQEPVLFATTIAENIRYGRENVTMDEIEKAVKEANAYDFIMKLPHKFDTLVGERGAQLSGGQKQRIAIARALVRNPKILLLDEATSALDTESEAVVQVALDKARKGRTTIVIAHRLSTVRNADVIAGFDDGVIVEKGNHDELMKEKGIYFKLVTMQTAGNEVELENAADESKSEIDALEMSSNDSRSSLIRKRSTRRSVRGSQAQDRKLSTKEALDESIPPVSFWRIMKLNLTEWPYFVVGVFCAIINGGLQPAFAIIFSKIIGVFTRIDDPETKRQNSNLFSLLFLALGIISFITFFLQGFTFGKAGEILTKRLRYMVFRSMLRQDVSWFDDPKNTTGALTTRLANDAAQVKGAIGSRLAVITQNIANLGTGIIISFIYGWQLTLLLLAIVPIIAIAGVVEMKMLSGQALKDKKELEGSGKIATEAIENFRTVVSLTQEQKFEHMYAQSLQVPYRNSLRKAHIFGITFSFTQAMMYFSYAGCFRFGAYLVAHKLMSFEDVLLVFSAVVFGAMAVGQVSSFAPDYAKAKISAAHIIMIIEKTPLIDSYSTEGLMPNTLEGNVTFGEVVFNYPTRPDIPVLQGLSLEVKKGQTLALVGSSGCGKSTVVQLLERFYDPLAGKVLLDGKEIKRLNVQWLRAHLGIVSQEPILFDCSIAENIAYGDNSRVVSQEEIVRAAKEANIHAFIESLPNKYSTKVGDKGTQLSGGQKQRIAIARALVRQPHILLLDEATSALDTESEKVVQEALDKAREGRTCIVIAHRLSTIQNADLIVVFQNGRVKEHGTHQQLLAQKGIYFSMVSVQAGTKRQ

CCOc1nc2cccc(C(=O)OC(C)OC(=O)OC3CCCCC3)c2n1Cc1ccc(-c2ccccc2-c2nn[nH]n2)cc1 (configuration not stated)
parasite load remaining [1]: 137% (inactive) and 50.7% (inactive) | viability [1]: 83.9% and 101% | inhibition [2]: 2.36% (inactive) | fold change [3, 24]: 0.972 (inactive) and 0.852 (inactive) | fold change [3, 25]: 0.675 and 3.41 | cell count [3, 26]: 8090 and 11000 | cell count [3, 27]: 8320 and 12900 | z-score [4, 28]: 0.432 (inactive) | z-score [4, 29]: -0.0296 | remaining NAD [5]: 10 nM (inactive) | luciferase signal [6]: 40 AU (inactive)

Oc1cc2c(cc1O)[C@@H]1c3ccc(O)c(O)c3OC[C@]1(O)C2
inhibition [2]: 1.84% (inactive) | fold change [3, 24]: 0.884 (inactive) | fold change [3, 25]: 0.956 | cell count [3, 26]: 9250 | cell count [3, 27]: 10500 | z-score [4, 28]: -0.379 (inactive) | z-score [4, 29]: 0.131 | luciferase signal [6]: 28 AU (inactive)

O=C(N[C@@H](Cc1ccccc1)C(=O)CCl)OCc1ccccc1
period change [7]: -0.215 h (inactive) | inhibition [8]: 0% (inactive) | fluorescence ratio (interference) [9]: 1 (inactive) | inhibition [2]: 6.1% (inactive) | fold change [3, 24]: 1.3 (inactive) | fold change [3, 25]: 1.36 | cell count [3, 26]: 816 | cell count [3, 27]: 626 | outcome [10]: inactive | z-score [11]: -1.33 (inactive)

CCOc1ccc2c(c1)C(C)=CC(C)(C)N2
fluorescence slope change [12]: 16.6% (inactive) | inhibition [13]: 14.7% | score [14]: 0.77 | rescue above control [15]: 5.1 | cytochrome c release ratio [16]: 0.79 | inhibition of aggregation [17]: 25.8% | normalised LDH release [18]: 1.06 | glutamate uptake change [19]: 23.6% | aggregation suppression score [20]: 0.616 | survival [21]: 2.08 (inactive) | parasite load remaining [1]: 29.9% (inactive) | viability [1]: 95.9% | inhibition [2]: 17.3% (inactive) | fold change [3, 24]: 0.841 (inactive) | fold change [3, 25]: 1.09 | cell count [3, 26]: 8590 | cell count [3, 27]: 10200 | z-score [4, 28]: 1.71 (inactive) | z-score [4, 29]: 0.609 | luciferase signal [6]: 48 AU (inactive)

O[C@H]1[C@H]2c3cc4c(cc3CN3CCC(=C[C@@H]1O)[C@H]23)OCO4
inhibition [2]: 9.07% (inactive) | fold change [3, 24]: 1.05 (inactive) | fold change [3, 25]: 1.33 | cell count [3, 26]: 1670 | cell count [3, 27]: 1580

CCCCC/C=C\C/C=C\C/C=C\C/C=C\CCCC(=O)O
survival [21]: 45.6 (inactive) | inhibition [2]: 9.46% (inactive) | fold change [3, 24]: 1.06 (inactive) and 1 (inactive) | fold change [3, 25]: 1.01 and 0.893 | cell count [3, 26]: 5710 and 5370 | cell count [3, 27]: 5370 and 5360 | fold fluorescence [22]: 5.45 (inactive)

O=C(O)c1cc2cc(Cc3cccnc3)ccc2o1
inhibition [13]: 22.5% | score [14]: 1.36 | rescue above control [15]: -5.98 | cytochrome c release ratio [16]: 1.03 | inhibition of aggregation [17]: 1.59% | normalised LDH release [18]: 1.48 | glutamate uptake change [19]: -0.47% | inclusion score [23]: 2 | aggregation suppression score [20]: 1.23 | period change [7]: 0.065 h (inactive) | parasite load remaining [1]: 124% (inactive) | viability [1]: 73.4% | inhibition [8]: -2% (inactive) | fluorescence ratio (interference) [9]: 1 (inactive) | inhibition [2]: 4.63% (inactive) | fold change [3, 24]: 0.956 (inactive) and 0.926 (inactive) | fold change [3, 25]: 0.671 and 1.19 | cell count [3, 26]: 10100 and 5310 | cell count [3, 27]: 10600 and 5730 | outcome [10]: inactive | z-score [11]: 0.16 (inactive)

CC(=O)N[C@@H](Cc1ccccc1)C(=O)O
inhibition [2]: -1.76% (inactive) | fold change [3, 24]: 0.922 (inactive) | fold change [3, 25]: 1.14 | cell count [3, 26]: 8280 | cell count [3, 27]: 8980
